High-throughput results: PubChem, several laboratories
Hits are enriched below; roughly 5.4% of the tested compounds scored in any of these assays.
PP5 primary: PP5 (human) phosphatase inhibition | purified PP5c, OMFP substrate fluorescence | 0.18% of 320,000 active | inhibition, % at 6.7 µM;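 active = inhibition above the campaign's mean inhibition across all tested compounds plus 3 SD, cut at about 9.5% in these data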;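 also: 0% = DMSO only and 100% = 100 µM cantharidin control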
CSC inhib: blocks cancer stem cells. cancer stem cell-like cells viability, luminescence. inhibition, % at 7.5 µM. 1.1% of 300,000 active; in the data active = inhibition above about 75%; inconclusive = no clear call, values can overlap the other calls; tested in HMLE shEcad cells
Calb FLC: affects C. albicans growth with fluconazole; C. albicans CaCi-2 (fluconazole-resistant clinical isolate) + fluconazole, Alamar Blue growth, 48 h; growth inhibition, % (test concentration not listed); 0.57% of 300,000 active;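 active = growth inhibition above about 58% in most replicates, limit read from the data, passing the limit was not always enough; inconclusive = exactly half the replicates above a set limit; inactive = most replicates below a set limit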;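 also: all wells also contain fluconazole at 8 µg/ml as a sub-toxic cotreatment; 0% = median of DMSO wells and 100% = median of geldanamycin control wells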
ALR inh: human ALR oxidase inhibition via reduced H2O2 | P55789 | purified ALR, DTT oxidation, H2O2 HRP-luminol luminescence | inhibition, % (no concentration beside the values) | 3.8% of 290,000 active | AID 485317;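 active = mean replicate inhibition above about 79%, with every replicate also reaching it, limit read from the data; inconclusive = only one of the two criteria met; inactive = mean below limit and not every replicate reaching it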
Target sequence (P55789 whole entry, looked up): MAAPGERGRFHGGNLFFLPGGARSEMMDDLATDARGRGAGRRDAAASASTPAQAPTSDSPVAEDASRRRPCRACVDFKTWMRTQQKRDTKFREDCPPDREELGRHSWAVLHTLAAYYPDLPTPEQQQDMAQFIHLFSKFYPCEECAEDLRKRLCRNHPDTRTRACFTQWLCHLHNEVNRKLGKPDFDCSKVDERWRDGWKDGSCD
PP1 inh: blocks human PP1-alpha phosphatase, a PP5 counter-screen | P62136 | purified PP1alpha, OMFP fluorescence | inhibition, % at 6.7 µM | 0.9% of 320,000 active;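 active = inhibition above the mean inhibition of all tested compounds plus 3 SD, computed separately for each screening campaign, cut at about 15% in these data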
Target sequence (P62136 whole entry, looked up): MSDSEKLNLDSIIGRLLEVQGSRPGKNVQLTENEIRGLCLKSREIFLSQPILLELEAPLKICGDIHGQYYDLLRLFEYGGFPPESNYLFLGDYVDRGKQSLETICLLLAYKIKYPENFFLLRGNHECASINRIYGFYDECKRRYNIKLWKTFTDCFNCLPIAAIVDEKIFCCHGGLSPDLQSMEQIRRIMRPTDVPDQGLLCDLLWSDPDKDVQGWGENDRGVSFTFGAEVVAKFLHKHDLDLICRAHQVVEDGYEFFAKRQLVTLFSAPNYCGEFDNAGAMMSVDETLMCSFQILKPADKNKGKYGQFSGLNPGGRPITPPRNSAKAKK
The depositor's hits bear a star; u = inconclusive; x = no result shown.

SMILES	PP5 primary	CSC inhib	Calb FLC	ALR inh	PP1 inh
Cc1ccc(Nc2nnc(SCC3CCCCO3)s2)cc1 (centres undefined)	-3	18	12	2	-1
O=C(O)c1cc2ccccc2cc1Nc1ccccc1	2	3	-9	99*	10
CC1=C(C(=O)Nc2ccc(C)cc2)C(c2ccco2)NC(=O)N1 (centres undefined)	2	-8	-8	21	-2
CCN1CCN(Cc2ccc(NC(=O)CC3Oc4ccc(C)cc4NC3=O)cc2)CC1 (centres undefined)	-3	34	1	-6	-2
CCC(C)c1ccc(NC(=O)c2cccnc2)cc1 (centres undefined)	0	-6	-3	-2	-2
COC/C=C/C1=CC2=CC(=O)C(C)(OC(=O)c3cnc4ccccc4n3)C(=O)C2=CN1c1ccc(CO)cc1 (centres undefined)	-2	-4	1	-2	20*
Cc1cc(O)c(-c2n[nH]c3c2C(c2cccc(O)c2)N(Cc2cccnc2)C3=O)cc1Cl (centres undefined)	8	22	21	-1	17*
CCOC(=O)c1c(C)oc2c1C(=O)c1ccccc1C2=O	2	85*	x	-28	-1
CC(C)c1ccc(NC2CCCN(C(=O)CCN3CCCO3)C2)cc1 (centres undefined)	1	6	2	67	2
CCS(=O)(=O)CCSc1nc2ccccc2o1	4	-18	-5	-1	0
COc1ccc(N/N=C(\C#N)C(=N)N2CCOCC2)cc1	0	8	-7	99*	-3
CN(C)c1ccc(CNS(=O)(=O)c2ccc3c(c2)NC(=O)CS3)cc1	-4	7	16	99*	-4
Cc1ccc(C(=O)NC(=S)Nc2ccc3[nH]c(=O)[nH]c3c2)cc1	0	1	24	3	2
Fc1cccc(Nc2c3c(nc4ccccc24)CCC3)c1	1	4	-5	2	0
COc1ccccc1N1CCN(C(c2cccs2)C(C)NC(=O)C(=O)N2CCOCC2)CC1 (centres undefined)	-1	-3	-4	89*	-5
CCCCNc1c(-c2ccc(SC(C)CC)cc2)nc2cnccn12 (centres undefined)	x	107*	x	67	x
O=C1CC(N(CCc2ccccc2)C(=S)Nc2ccccc2)C(=O)N1c1ccc(Br)cc1 (centres undefined)	3	-6	0	-2	5
Cc1ccc(C(=O)Nc2nc(-c3ccc([N+](=O)[O-])cc3)cs2)o1	0	9	10	98*	2
COc1cc(NC2c3ccccc3C(=O)N2c2ccc(C)cn2)cc(OC)c1OC (centres undefined)	0	-5	-4	9	4
CCN(CC)c1ccc(N2C(=O)CSC2=S)cc1	3	28	-2	98*	5
CCN(c1ccccc1)S(=O)(=O)c1ccc(Cl)c(C(=O)OCC(=O)NC(=O)C(C)C)c1	2	-8	4	-3	2
CC(O)CC(C(=O)NNc1ccccc1)C(=O)NNc1ccccc1 (centres undefined)	1	92*	u	99*	-1
Cc1onc(-c2ccccc2)c1C(=O)NC(=S)NNC(=O)c1ccncc1	3	-2	2	38	-3
CN(C)c1cccc(NC(=O)c2ccco2)c1	0	-3	0	99*	4
COc1cc(C=O)ccc1OCC(=O)Nc1ccc2c(c1)OCO2	2	-12	6	-5	2
SMILES	PP5 primary	CSC inhib	Calb FLC	ALR inh	PP1 inh
CC(=O)Nc1ccc(S(=O)(=O)Nc2ccc(N3CCOCC3)cc2)cc1	0	9	10	82*	-3
CCC(=O)N1CCC2(CC1)Oc1ccc(F)cc1C(=O)C21CC(c2ccc(Cl)cc2)=NO1 (centres undefined)	5	14	11	-4	0
CCCCCCSc1cccc(-c2nc3ccc(C)cn3c2NC2CCCCC2)c1	2	60	-11	x	2
Cc1ccccc1N(CC(=O)N1CCc2ccccc2C1)S(C)(=O)=O	-3	1	3	-32	0
O=C(CSc1cccc2cccnc12)N/N=C/c1ccncc1	-2	x	26	-5	-2
O=C(CNC(=S)NC(=O)c1ccccc1)c1ccccc1	3	0	2	79*	3
CC1CN(S(=O)(=O)c2cccc(C(=O)NN3CCN(C)CC3)c2)CC(C)O1 (centres undefined)	1	9	-7	8	-1
O=C(NCc1ccc(Cl)cc1)c1ccc(CNc2c(N3CCCC3)c(=O)c2=O)cc1	2	x	-1	x	4
CC(C)c1cc(C(=O)Nc2cccnc2)no1	1	5	-4	-2	-3
O=C(Nc1cccc(C(F)(F)F)c1)Nc1ccc(N2CCCC2)c(S(=O)(=O)Nc2ccccc2Cl)c1	1	78*	5	-2	6
CCOc1ccc2[nH]c3c(NCCO)ncnc3c2c1	x	1	0	89*	x
COCC(=O)Nc1ncc(S(=O)(=O)c2ccc([N+](=O)[O-])cc2)s1	2	-12	29	-16	-2
COc1cc(/C=C(\C#N)c2nc3ccccc3n2C)cc(OC)c1O	-5	4	-2	99*	-2
Cc1cc(C)c2nc(C)cc(N/N=C/c3ccc(O)cc3)c2c1	9	103*	-15	99*	8
O=C(CCCN1C(=O)/C(=C/c2ccccc2Cl)SC1=S)NNC(=O)c1ccccc1Cl	4	29	3	-18	17*
CC1=C(CO)C(=O)OC([C@@H](C)C2CC[C@H]3C4C[C@H]5O[C@]56[C@@H](O)C=CC(=O)[C@]6(C)C4CC[C@]23C)C1 (some centres undefined)	2	99*	23	6	-6
COc1cc(/C=C2/NC(=O)N(Cc3ccccc3F)C2=O)ccc1O	1	10	26	99*	-5
CCC1=NN(C(=O)c2cccc(Br)c2)C(O)(c2ccc(Br)cc2)C1 (centres undefined)	4	105*	4	-2	1
CC(=O)Nc1ccc(SC[C@H](CC(C)C)N2CCN(CC(C)C)CCC2=O)cc1	0	8	-3	98*	-3
CCCS(=O)(=O)c1cnc(C2COc3ccccc3O2)nc1N (centres undefined)	-2	u	13	-3	-9
Cc1ccc(NCc2nnc(SCC(=O)Nc3ncc(C)s3)n2Cc2ccco2)c(C)c1	2	-8	-3	98*	1
Cc1cccc(N/N=C/c2ccc(O)c(O)c2O)c1	2	6	-4	79*	1
COC(=O)c1ccc2c(c1)C(C)(C)C(/C=C/c1ccc(OC)c(OC)c1OC)=[N+]2C	1	-3	-1	39	8
Cc1ccc(C)c(NNC(=O)C(=O)NNc2cc(C)ccc2C)c1	3	12	-24	2	-1
O=c1c2ccc(Cl)cc2nc(-c2cccc(C(F)(F)F)c2)n1O	3	-6	79*	-8	16*
Cc1cc(=O)[nH]c2ccc(S(=O)(=O)NC3CCCCC3)cc12	2	-4	-2	3	-3
COc1ccc(NS(=O)(=O)c2ccc(N3CCOCC3)c(NC(=O)C(C)C)c2)cc1	1	6	1	-3	0
CCN1CCN(C(=S)Nc2sc(C)c(-c3ccccc3)c2C(=O)OC)CC1	5	90*	-8	4	1
CCOC(=O)c1ccc(NC(=O)c2nc(S(=O)(=O)Cc3ccccc3)ncc2Cl)cc1	3	103*	-2	-3	-1
